From PubChem BioAssay (NCI) come the findings set out here.

Compounds without any hit were thinned out: in the full panel of roughly 83,000, 20% have a hit.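 Step 1: grow cells in 96-well plates. Step 2: add test compound at a single concentration. Step 3: incubate 48 h. Step 4: record percent growth.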 Values without a mark were called inactive. Activity calls are given as the source filed them. How the source made its calls: active means growth percent below 10; inactive means the rest.

This test concerns CCRF-CEM leukemia. Nature of the test: NCI-60 one-dose screen, 48 h (100 = growth as untreated, 0 = no growth, -100 = all killed). As to conditions: 10 µM unless noted.
Take `Oc1cccc2ccc(-c3nnc(SCc4ccc(O)c5ncccc45)o3)nc12`: the growth was 19.6%.

For `COC(=O)c1[nH]nc2c1C1(C(=O)N(C)c3ccccc31)C(C#N)=C(N)O2` (centres undefined), the growth was 109%.

With `Cc1ccc2sc3c(c2c1)OC(N)=C(C#N)C3c1ccc(Cl)cc1` (centres undefined), the growth is 75.7%.

With `CC1=NC2=NN3C(=NN2C(c2ccccc2)=C1)N=NC(c1ccc(Br)cc1)=C3c1ccc(Br)cc1`, the growth is 106%.

As for `Cn1ccnc1C(=O)/C=C/c1ccc(NC(=O)c2c(F)c(F)c(F)c(F)c2F)cc1`, the growth is 86%.

For the compound `COc1ccc(/C=C/C(=O)c2cc(S(N)(=O)=O)c(OC)cc2OC)cc1`, the growth was 55.7%.

As for `N#Cc1cccc(CN2CCC3=C(C2)C(=O)N(Cc2ccc(Cl)cc2)C2=NCCCN23)c1`, the growth is 37.1%.

With `Cc1nn(-c2ccccc2)c2ncnc(N/N=C/c3ccccc3O)c12`, the growth was 8.92% (active).

Regarding `COc1ccc(CCN2C(=O)CSC2=S)cc1`, the growth is 75.3%.

Take `CC(=O)N1C(=S)NC(=O)C1CC(C)C` (centres undefined): the growth was 103%.

As to `Cc1ccc2sc3c(c2c1)OC(N)=C(C#N)C3c1cccc(F)c1` (centres undefined), the growth is 16.1%.

Turning to `COc1cc(-c2nc(SC(C)C)n(C(C)C)c(=O)c2C#N)ccc1OCc1ccccc1`, the growth is 33%.

Turning to `C/C(=N\O)[C@H]1C[C@]23CC[C@]4(C)[C@H](CC[C@@H]5[C@@]6(C)CC/C(=N/O)C(C)(C)[C@@H]6CC[C@]54C)[C@H]2[C@H](C)C1(C)OC3`, the growth is 101%.

For `NS(=O)(=O)c1ccc(-n2cc(-c3cccc(NC(=O)c4ccc(N5CCOCC5)c(C(F)(F)F)c4)c3)nn2)cc1`, the growth is 20.3%.
